This passage reports AC50 and activity, negative = inhibition results from PubChem BioAssay AID1851 (National Center for Advancing Translational Sciences (NCATS), 2009).

Several values for one entry are separate records, joined by “and”; a condition that tells them apart may be missing. Equal values may be shown once. The campaign covered roughly 16,000 compounds. About 4,000 (25%) were called active. Not shown: some 26% with an inconclusive outcome. These entries were drawn from the full list. Unmarked numbers belong to inactive results. Calls come from the whole dose curve; as a rule, active = well fitted curve in the direction sought with a large enough effect; inconclusive = small, poorly fitted or top-dose-only effect, or effect the other way; inactive = no such curve, though single readings can be large or run the other way.
% is set by controls: 0 for no effect and ±100 for the full control effect.

The target of this experiment is Cytochrome P450 2C9 (Homo sapiens) (UniProt P11712). The experiment in a line: Cytochrome panel assay with activity outcomes. The following applies: recombinant CYP, pro-luciferin dealkylation, luminescence, p450-cyp2c9; series mostly up to 57.1 µM.
Cytochrome P450 2C9 (Homo sapiens), sequence (P11712 whole entry, looked up): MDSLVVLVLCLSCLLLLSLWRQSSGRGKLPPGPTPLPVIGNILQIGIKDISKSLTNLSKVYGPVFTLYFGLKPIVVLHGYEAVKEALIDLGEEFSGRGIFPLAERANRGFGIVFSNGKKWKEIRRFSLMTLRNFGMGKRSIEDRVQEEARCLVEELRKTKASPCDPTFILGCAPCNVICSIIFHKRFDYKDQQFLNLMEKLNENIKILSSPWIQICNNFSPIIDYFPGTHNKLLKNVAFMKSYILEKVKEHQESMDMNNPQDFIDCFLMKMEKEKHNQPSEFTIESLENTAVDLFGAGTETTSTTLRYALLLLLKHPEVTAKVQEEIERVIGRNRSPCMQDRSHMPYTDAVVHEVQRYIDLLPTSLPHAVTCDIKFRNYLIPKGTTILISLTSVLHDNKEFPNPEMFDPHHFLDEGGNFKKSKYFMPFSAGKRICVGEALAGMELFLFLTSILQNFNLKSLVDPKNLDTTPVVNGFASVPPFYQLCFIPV
For the compound `COc1nc(/C(N)=N/O)nc(N2CCCCC2)n1`, the AC50 entry is “inactive”. Take `C#CCCCO/N=C1/C[C@@H](O)[C@@H](O)[C@@H]2[C@@H]3C(=O)N(CCC(=O)OCC)C(=O)[C@H]3CC[C@H]12`: the activity, negative = inhibition is 12.8% [at 11.4 µM]. Turning to `COc1cc(/C=C(\C#N)C(N)=O)cc(CSc2nc3ccccc3s2)c1O`, the AC50 result is “inactive”. On the same count and under the same terms, the value for `COCCN(C(=O)c1ccco1)c1nnc(-c2ccc(OC)cc2)s1` was 28.2 µM (active); that for `CS(=O)(=O)N1CCC[C@@]2(CCN(c3ccccn3)C2)C1` was “inactive”; that for `COC(=O)C1=C(NC(=O)c2cccc(OC)c2)CCS1` was 11.2 µM (active). The same measure, in the same setting: as for `Cc1nn(-c2ccccc2)c2c1C(=O)N(Cc1ccccc1)C(=O)C(C)(C)C2`, the figure is 17.8 µM (active); as for `COCC(=O)Oc1c(S(=O)(=O)c2ccc(C)cc2)c(C)nn1-c1ccccc1`, 1.78 µM (active); as for `COC(=O)c1c(C)[nH]c(C)c1C(=O)c1ccccc1Cc1ccccc1`, “inactive”. Consider `O=C(c1cc(-c2ccc(Cl)cc2Cl)on1)N1CCN(C(=O)c2ccco2)CC1`, for which the AC50 is 7.08 µM (active). Take `CC(C)C(=O)Nc1ccc(NC(=O)c2cccnc2)cn1`: the AC50 result was “inactive”.

As to `CNCCCC1c2ccccc2C=Cc2ccccc21`, the AC50 result is “inactive”. Still for that read-out and setting: as for `CCOc1ccc(C(=O)Nc2cccc(-c3cc4ccccc4oc3=O)c2)cc1[N+](=O)[O-]`, the figure is 1.41 µM (active); as for `CCOC(=O)N1CCC(NC(=O)c2cc(S(=O)(=O)N3CCCC3)cn2C)CC1`, 7.08 µM (active). Take `COc1cccc(CNC(=O)CCNC(=O)Cn2ccc3ccccc3c2=O)c1`: the half-maximal activity concentration (AC50) was 3.16 µM (active). On the same count and under the same terms, the value for `CC1=NS(=O)(=O)c2cc(Cl)ccc2N1` was “inactive”; that for `CCc1ccc(NC(=O)c2cc(C(C)C)on2)cc1` was “inactive”.

Turning to `CCOC(=O)C1=C[C@@]2(CC)CCCN3CCc4c(n1c1ccccc41)[C@H]32`, the AC50 result is “inactive”. For the compound `CCOC(=O)N1CCN(C(=O)C(C)SCc2ccccc2)CC1` (centres undefined), the AC50 was 3.55 µM (active). In the case of `CCNc1ncc2nc(-c3cc(F)cc(F)c3)c(=O)n(Cc3cccs3)c2n1`, the AC50 result was “inactive”. Same read-out and setting: as for `CC1CN(C(=O)CN2C(=O)NC3(CCCCCC3)C2=O)CC(C)O1` (centres undefined), the entry is “inactive”; as for `N[C@@H]1CONC1=O`, “inactive”. Consider `COc1ccc2[nH]cc(CCNc3ncnc4ccc(-c5ccc(C(=O)N(C)C)cc5)cc34)c2c1`, for which the AC50 is 0.251 µM (active). Take `COC(=O)N1CCC2(CC1)CN(c1ccccc1)C2`: the AC50 result was “inactive”. Take `Cn1cc(-c2nc3cncnc3n(-c3ccccc3)c2=O)c2ccccc21`: the AC50 result was “inactive”. Same read-out and setting: the value for `CN1CCN(c2ccc([N+](=O)[O-])cc2C(=O)N2CCOCC2)CC1` was “inactive”; that for `CCN(CC)CCOc1ccc2nc(N(C)C)sc2c1` was “inactive”; that for `N#Cc1cccc(-c2nc3cnc(Oc4cccc(Cl)c4)nc3n(C3CC3)c2=O)c1` was 3.16 µM (active).

For the compound `C[C@@]1(C(NC(=O)c2cccs2)c2ccc(-c3ccccc3)cc2)C[C@H]1C1CCCCC1` (some centres undefined), the AC50 entry is “inactive”.

As for `Cc1nnc(-c2cnn(-c3ccccc3)c2N)n1Cc1ccncc1`, the AC50 is 14.1 µM (active). On the same count and under the same terms, the value for `COC(=O)N1CCC2(CC1)CCN(c1ccccn1)CC2` was “inactive”; that for `CCNc1ncc2nc(-c3cccc(C#N)c3)c(=O)n(C)c2n1` was “inactive”; that for `O=[n+]1c2c(n([O-])c3cc(F)c(F)cc31)CCCC2` was “inactive”. Turning to `CCc1c(C)c(C#N)c2nc3ccccc3n2c1N1CCN(c2cc(C)ccn2)CC1`, the concentration at half-maximal activity (AC50) was 1.26 µM (active). For the compound `COc1ccc(C[C@@H]2C(=O)N[C@H](C)C(=O)N(C)[C@@H]3Cc4ccc(cc4)Oc4cc(ccc4O)C[C@H](C(=O)N[C@@H](C)C(=O)N[C@H](C)C(=O)N2C)N(C)C3=O)cc1`, the activity, negative = inhibition was 3.77% [at 11.4 µM].

On to `C/C(CC(=O)NC1CCCC1)=N\NC(=O)Cc1cccs1`, for which the AC50 result was “inactive”. For `CC(=O)N(/N=C1\Sc2ccccc2C1=O)c1ccccc1`, the AC50 entry was “inactive”. Turning to `O=C1C[C@@H](O)[C@@H](O)[C@H]2[C@@H]3C(=O)N(C4CCCCC4)C(=O)[C@@H]3CC[C@H]12`, the activity, negative = inhibition was 14.6% [at 11.4 µM] and -0.457% [at 11.4 µM] and -8.99% [at 11.4 µM]. Take `CC(C)N=C(N)/N=C(\N)Nc1ccc(Cl)cc1`: the AC50 result was “inactive”. As to `COc1ccc(C(=O)Nc2cccc3c2C(=O)NC3=O)cc1S(=O)(=O)N1CCOCC1`, the AC50 result was “inactive”.

On to `O=C(CCc1ccc(S(=O)(=O)NC2CCCCC2)cc1)N(Cc1ccccc1)Cc1ccccc1`, for which the AC50 was 1 µM (active). Regarding `O=C(CSc1nc2ccccc2[nH]1)Nc1c(F)cccc1F`, the AC50 was 12.6 µM (active).

On to `Cc1noc(C)c1C(=O)N1CCC2(CC1)CN(c1ncccn1)C2`, for which the AC50 result is “inactive”. The same measure, in the same setting: the value for `Cc1nc2ccccc2nc(C)c1=NO` was “inactive”. For the compound `Cc1nc2cnc(N3CCNCC3)nc2n(Cc2cccs2)c1=O`, the AC50 entry was “inactive”. Same read-out and setting: as for `COC(=O)c1ccc(NC(=O)N2CCC(O)(c3cccnc3)CC2)cc1`, the entry is “inactive”. Still for that read-out and setting: the value for `C=CCn1c(C)c(C(C)=O)c(N2CCN(c3ccccc3)CC2)nc1=S` was 12.6 µM (active). As to `CCOC(=O)N1CCN(c2nc(-c3cccs3)cc(C(F)(F)F)n2)CC1`, the AC50 was 1.58 µM (active).

In the case of `Cc1ccc(S(=O)(=O)Oc2cc(N)c3c(n2)CCC3)cc1`, the activity, negative = inhibition is 20.5% [at 11.4 µM]. As for `CC1(C)O[C@H]2C[C@@H]3[C@H]4CCC5=CC(=O)CC[C@@]5(C)[C@]4(F)[C@@H](O)C[C@@]3(C)[C@@]2(C(=O)CCl)O1`, the activity, negative = inhibition was -18.2% [at 25.6 µM]. In the case of `C[C@@H]1/C=C\CC(=O)OC[C@H]2O[C@@H](C=C[C@@H]2O)[C@H](C)/C=C\CC(=O)OC[C@H]2O[C@H]1C=C[C@@H]2O`, the activity, negative = inhibition is -9.33% [at 11.4 µM]. On to `CC(C)(C)CNCCO`, for which the activity, negative = inhibition is 3.65% [at 11.4 µM]. Regarding `COc1cccc(C2C(C(=O)c3cc4ccccc4o3)=C(O)C(=O)N2c2cc(C)on2)c1OC` (centres undefined), the AC50 was 14.1 µM (active).

Consider `COc1cc(/C=N/NC(=O)c2cccs2)ccc1OCc1ccccc1`, for which the half-maximal activity concentration (AC50) is 2.24 µM (active). On the same count and under the same terms, as for `O=C(NCCc1ccccc1)C(=O)NN=C1CCCC1`, the entry is “inactive”.

`CN(C)C(=O)c1ccc(-c2cncnc2N2CCNCC2)cc1`: the activity, negative = inhibition was 7.11% [at 2.29 µM].

As to `CC(C)Cn1c(=O)n(C)c(=O)c2[nH]cnc21`, the AC50 entry was “inactive”.

As to `O=C(CN1CCN(Cc2ccccc2)CC1)c1ccc(Br)cc1`, the AC50 entry was “inactive”. Take `N#Cc1cccc(-c2nc(NCCN3CCOCC3)c3ccccc3n2)c1`: the activity, negative = inhibition is 5.64% [at 2.29 µM].
